The whole screen tested about 50,000 compounds, of which about 800 (1.6%) showed an effect of 50% or more. The list comes from a sample in which strong results are over-represented; it also holds similar structures and randomly drawn compounds.
The compounds below were run against Bcl-2-like protein 10 (Homo sapiens) (UniProt Q9HD36) (assay: Phenotype converters, Bcl-B/TR3 peptide binding displacement, primary biochemical FP (AID 1240;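 further: 0% = Bcl-B with tracer peptide and DMSO and 100% = tracer peptide lacking Bcl-B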)). Details: GST-Bcl-B / FITC-TR3 peptide fluorescence polarization; stronger effect = higher value; compound at 3.75 mg/L.
Chain of Bcl-2-like protein 10 (Homo sapiens) (Q9HD36 whole entry, looked up): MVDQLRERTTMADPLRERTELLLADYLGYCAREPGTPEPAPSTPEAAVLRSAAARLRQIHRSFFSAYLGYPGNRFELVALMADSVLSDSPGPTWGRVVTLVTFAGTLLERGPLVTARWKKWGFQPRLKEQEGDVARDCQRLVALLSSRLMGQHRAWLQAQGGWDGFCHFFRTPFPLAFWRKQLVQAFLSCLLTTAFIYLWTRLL
`CCOC(=O)C1=C(O)/C(=C/c2cccc(O)c2)SC1=Nc1ccc([N+](=O)[O-])cc1` showed a displacement of -1.1%.
`CCOc1cc([N+](=O)[O-])cc(/C=C2/SC(=S)NC2=O)c1O` was tested, and the displacement was 14%.
In the case of `CCc1c(C)sc(NC(=O)c2cccs2)c1C(=O)OC`, the displacement is reported as 3.3%.
Compound `CCCOc1ccc(N2C(=O)CC(NCc3cccnc3)C2=O)cc1` (stereo unspecified) has a displacement of 1.7%.
Compound `O=c1[nH]c(=O)n(-c2ccc(Cl)cc2)c(O)c1C=Nc1cccc(F)c1` has a displacement of 10%.
Work on `O=C(Nc1ccc(Br)cc1)c1ccccc1C(F)(F)F` yielded a displacement of 23.2%.
`Cc1cccc(N2C(=O)/C(=C/c3cc(C)n(C)c3C)C(=O)NC2=S)c1C` showed a displacement of 111%.
Work on `COc1ccc(C2=C/C(=C\c3ccc4c(c3)OCO4)C(=O)O2)cc1` yielded a displacement of 117%.
Compound `O=C(/C=C/c1ccc(-c2ccc(Br)cc2)o1)c1ccc([N+](=O)[O-])cc1` has a displacement of -1.7%.
With `O=C1CC(N(Cc2ccc3c(c2)OCO3)C(=O)c2ccc(Cl)cc2)C(=O)N1c1ccc(F)cc1` (stereo unspecified) the displacement was -2.2%.
Compound `O=C1S/C(=C/c2ccc(Cl)c(Cl)c2)C(=O)N1c1ccccc1` has a displacement of 17.9%.
Work on `COc1ccc(NC(=O)/C(C#N)=C/c2cn(CC(=O)Nc3ccccc3)c3ccccc23)cc1` yielded a displacement of -21.4%.
`CC(C)(C)CC(C)(C)NC(=O)c1ccc2nccnc2c1` showed a displacement of 14.3%.
Work on `COc1cccc(OCCOc2cccc(/C=c3\sc4nc5ccccc5n4c3=O)c2)c1` yielded a displacement of 4.4%.
`O=C1/C(=C\c2ccc(N3N=C(c4ccccc4)CC3c3ccccc3)cc2)SC(=S)N1C1CCS(=O)(=O)C1` (stereo unspecified) gave a displacement of -14.9%.
In the case of `O=C1NC(=Nc2ccc(F)cc2)S/C1=C\c1ccco1`, the displacement is reported as 32.8%.
Work on `CCOC(=O)C1=C(C)N=c2s/c(=C/c3ccc(Cl)cc3)c(=O)n2C1c1ccccc1` (stereo unspecified) yielded a displacement of 90.8%.
`CCOCCOC(=O)c1ccc(NC(=O)COc2ccc(C)cc2C)cc1` was tested, and the displacement was -9%.
Work on `COc1ccc(NC2(c3ccccc3)C(=O)c3c(Cl)c(Cl)c(Cl)c(Cl)c3C2=O)cc1` yielded a displacement of 4.4%.
`N#C/C(=C\c1ccc(-c2ccc(Cl)cc2)o1)C(=O)Nc1ccccc1O` gave a displacement of -1%.
Compound `COc1ccc(C(=O)Nn2cc3cc([N+](=O)[O-])ccc3n2)cc1` has a displacement of -9.5%.
For `O=C(O)c1cccc(-c2ccc(C=C3C(=O)c4ccccc4C3=O)o2)c1`, the displacement was -2.7%.
With `CN(C)c1ccc(/C=N/Nc2cc(N3CCOCC3)ncn2)cc1` the displacement was -14.2%.
Compound `Cc1[nH]c2ccccc2c1/C=C(/C#N)C(=O)Nc1cccc(Br)c1` has a displacement of -17.5%.
`CCOC(=O)c1cc(CC)sc1NC(=O)c1cc([N+](=O)[O-])ccc1N1CCN(CC)CC1` gave a displacement of -2.3%.
`CN(C)CCCNC(=O)c1ccc(N(C)S(=O)(=O)c2ccccc2)cc1` showed a displacement of -13.4%.
Compound `O=c1oc2ccccc2cc1-c1nc2ccccc2s1` has a displacement of -1%.
`CCOc1ccc(NC(=O)c2cc3cc(OC)ccc3oc2=O)cc1` was tested, and the displacement was 13.8%.
In the case of `COC(=O)c1ccccc1NC(=O)CSc1nnc(-c2cccc(F)c2)n1-c1ccccc1`, the displacement is reported as -1.1%.
`NC(CC(=O)OC1CCCCC1)C(=O)OC1CCCCC1` (stereo unspecified) showed a displacement of 74.3%.
For `Cc1ccc(/C=C(\C#N)c2nc(-c3ccc([N+](=O)[O-])cc3)cs2)o1`, the displacement was 3.5%.
`CCOC(=O)C1=C(N)OC2=C(C(=O)CCC2)C1c1ccc(Cl)cc1Cl` (stereo unspecified) showed a displacement of -2.9%.
`COc1ccc(/C=C2\C(=O)NC(=O)N(c3ccc(F)cc3)C2=O)cc1OC` gave a displacement of -27.7%.
Work on `CN(C)c1ccc(C(O)C(C)(O)c2nc3ccccc3n2C)cc1` (stereo unspecified) yielded a displacement of 6.1%.
`CCOC(=O)C1=C(C)OC(N)=C(C#N)C1c1ccc(OC)cc1` (stereo unspecified) showed a displacement of -10.8%.
Compound `CC(=O)CCc1oc2ccc(Br)cc2c1-c1ccc(C)o1` has a displacement of -10.4%.
With `CN1CCN(CCOCCOc2ccccc2)CC1` the displacement was -7.9%.
With `O=C(c1ccccc1)N1CCCC2CCCCC21` (stereo unspecified) the displacement was 1.6%.
`O=C(Nc1ccc2c(c1)Cc1ccccc1-2)c1ccncc1` gave a displacement of -3.2%.
`CC(NC(=O)COc1ccc(C=C2C(=O)NC(=O)NC2=O)cc1)c1ccccc1` (stereo unspecified) showed a displacement of 7.3%.
`CCOC(=O)C1=C(C)NC(=O)/C1=C\c1cccs1` gave a displacement of 108%.
`O=c1oc2cc([N+](=O)[O-])ccc2nc1/C=C(\O)c1cccc(Br)c1` was tested, and the displacement was 3%.
`N#C/C(=C/c1cc([N+](=O)[O-])ccc1Cl)C(=O)Nc1cccc(Br)c1` showed a displacement of -3.3%.
Work on `COc1ccc(Br)cc1C(=O)Nc1ccc(C)cc1[N+](=O)[O-]` yielded a displacement of 27.4%.
`C=C(C)CNC(=S)NC1=C(C)N(C)N(c2ccccc2)C1=C` showed a displacement of -10.7%.
Work on `COc1ccc([N+](=O)[O-])cc1-c1ccc(/C=C(/C#N)C(=O)Nc2cccc(Br)c2)o1` yielded a displacement of 7.6%.
With `COc1ccc(N2Cc3ccc(C(=O)NN)cc3C2)cc1` the displacement was -29.2%.
`CC1(C)NN(c2ccccc2)C(=S)N1CN1CCOCC1` gave a displacement of 55.9%.
For `CC1(C)Cc2ccccc2C(N/N=C/c2ccc(Cl)cc2)=N1`, the displacement was -3.6%.
For `COc1cc(/C=C2/SC(=S)N(C)C2=O)ccc1OCCOc1ccc([N+](=O)[O-])cc1`, the displacement was 74.5%.
`O=C1/C(=C/c2ccc(Cl)c(Cl)c2)SC(=S)N1Cc1ccco1` was tested, and the displacement was 14.2%.
Work on `CCOc1ccc(C2=C/C(=C/c3ccc(OC)cc3)C(=O)O2)cc1` yielded a displacement of -0.6%.
`O=C1CC(c2ccccc2)CC2=C1C(c1ccc(F)cc1)Nc1ccccc1N2` (stereo unspecified) showed a displacement of 2.3%.
`COC(C)(C)c1cc(-c2cccc3ccccc23)nc(N)n1` gave a displacement of 0%.
Compound `O=C(Nc1ccc(S(=O)(=O)N2CCc3ccccc32)cc1)c1ccc(Cl)cc1` has a displacement of 0.8%.
For `Nc1c(C(=O)c2ccc(Cl)cc2)sc2nc(-c3ccccc3)ccc12`, the displacement was -3.6%.
`Cc1ccc2c(c1)NC(c1ccc(Cl)cc1Cl)C1=C(CC(C)(C)CC1=O)N2` (stereo unspecified) gave a displacement of 13.5%.
`Cc1cc(/C=C2/NC(=O)NC2=O)c(C)n1-c1ccc(N2CCOCC2)cc1` was tested, and the displacement was -5.1%.
`COc1ccc(C(=O)N2CCN(Cc3ccccc3C)CC2)cc1OC` showed a displacement of -1%.
With `O=C(Nc1ccc(-c2nc3ncccc3o2)cc1)c1cccc(OCc2ccccc2)c1` the displacement was 110%.
`COc1cccc(C2C(C(=O)Nc3ccccc3)=C(C)N=c3s/c(=C\c4sccc4C)c(=O)n32)c1` (stereo unspecified) gave a displacement of 46.7%.
`Cc1ccc(NC(=S)NC(=O)c2ccccc2)cc1Br` was tested, and the displacement was 9%.
Compound `CCc1nn2c(N)c(C=C3C=CC(=O)C=C3)c(=O)nc2s1` has a displacement of 1.9%.
For `C=C1CSc2nc(=O)c3c4c(sc3n21)CCC4`, the displacement was 11.7%.
Work on `CC(C)(C)/C(O)=C/c1nc2cc([N+](=O)[O-])ccc2[nH]c1=O` yielded a displacement of 0.3%.
In the case of `CC(=O)c1cccc(NC(=O)/C(=C\c2cccnc2)NC(=O)c2ccccc2)c1`, the displacement is reported as -5.3%.
`N#C/C(=C\c1ccc(-c2ccc(Cl)c(Cl)c2)o1)c1ccccc1` showed a displacement of 135%.
For `O=C1C2CCCCC2C(=O)N1CC(=O)N1c2ccccc2Sc2ccc(C(F)(F)F)cc21` (stereo unspecified), the displacement was -14.3%.
`Cc1[nH]c2ccccc2c1/C=N/NC(=O)c1cccc([N+](=O)[O-])c1` gave a displacement of 0.7%.
For `O=c1c2c(nc3cc(-c4cccc(Cl)c4)[nH]n13)CCS2`, the displacement was 34.8%.
`COc1cc(/C=C(\C#N)c2nc3ccc(C)cc3[nH]2)cc(OC)c1OC(C)=O` showed a displacement of -4.6%.
`CCCOc1cccc(NC(=O)c2c(-c3ccccc3)noc2C)c1` was tested, and the displacement was -5.5%.
Work on `C=CCN1C(=O)/C(=C\c2ccc(-c3ccc([N+](=O)[O-])cc3Cl)o2)C(=O)NC1=S` yielded a displacement of 21%.
`Cc1ccc(CN2CCN(/N=C\c3cc(Br)ccc3O)CC2)cc1` was tested, and the displacement was -6%.
In the case of `Cc1ccc(C)n1Cc1ccc(C(=O)O)cc1`, the displacement is reported as 66.4%.
For `CCOc1ccccc1NC(=O)CN1C(=O)/C(=C\c2cc(OC)c(OC)c(OC)c2)SC1=S`, the displacement was 36.8%.
In the case of `CCOc1ccc2nc(NC(=O)C(c3ccccc3)c3ccccc3)sc2c1`, the displacement is reported as 66.7%.
`Cc1cccc(N2C(=O)CC(SC(=N)N3N=C(c4cccs4)CC3c3ccc(Br)cc3)C2=O)c1` (stereo unspecified) gave a displacement of 5.6%.
`O=C(NC(=S)Nc1ccc2c(c1)-c1ccccc1C2)c1ccccc1` showed a displacement of 51.9%.
`Cn1c(/C=C/c2c[nH]c3ccccc23)nc2ccccc2c1=O` showed a displacement of 108%.
Work on `NS(=O)(=O)c1ccc(N/C=C/C(=O)c2ccc(Cl)c(Cl)c2)cc1` yielded a displacement of 4.8%.
In the case of `Cc1cc2c(nc3s/c(=C/c4ccccc4)c(=O)n32)c(Br)c1C`, the displacement is reported as -4.6%.
Work on `O=C(CCN1C(=O)/C(=C/c2cccs2)SC1=S)Nc1ccccn1` yielded a displacement of 126%.
`COc1ccc(C2=C/C(=C/c3ccc(OC)c(OC)c3)C(=O)O2)cc1` was tested, and the displacement was 154%.
For `O=C1NC(=O)C(=Cc2cn(CCOc3ccc(Br)cc3)c3ccccc23)C(=O)N1`, the displacement was 73.8%.
In the case of `O=C(Cc1ccccc1)Nc1ccc(Cl)c(-c2nc3ncccc3o2)c1`, the displacement is reported as 7.3%.
In the case of `COc1ccc(C2=C/C(=C\c3ccc(OC(C)=O)cc3)C(=O)O2)cc1`, the displacement is reported as 110%.
`O=c1/c(=C\c2ccc(OS(=O)(=O)c3cccc([N+](=O)[O-])c3)cc2)sc2nc3ccccc3n12` gave a displacement of -6.5%.
`C=CCN1C(=O)/C(=C\c2ccc(O)cc2)C(=O)NC1=S` showed a displacement of -14.8%.
Compound `Oc1ccccc1/C=N/Nc1nc2ccccc2s1` has a displacement of 0.6%.
`COc1cc(NC(=O)CCCOc2ccc(Cl)cc2Cl)c(OC)cc1Cl` was tested, and the displacement was 0.2%.
`CCCCCCOc1ccc(N2C(=O)CC(NCc3ccc(OC)cc3)C2=O)cc1` (stereo unspecified) showed a displacement of 4.5%.
With `COc1ccc(C=C2C(=O)N(C)C(=O)N(C)C2=O)cc1OC` the displacement was 0.6%.
Work on `CCOC(=O)C1=C(C)N=c2s/c(=C\c3ccc(C)cc3)c(=O)n2C1c1cccc([N+](=O)[O-])c1` (stereo unspecified) yielded a displacement of 127%.
For `CC1=NNC(=O)C1CC(=O)N/N=C/c1ccc(O)cc1` (stereo unspecified), the displacement was -5.3%.
In the case of `N#C/C(=C/c1ccc(O)cc1)C(=O)Nc1cccc(Br)c1`, the displacement is reported as -32.7%.
For `N#C/C(=N\Nc1ccccc1)c1nc(-c2ccc(F)cc2)cs1`, the displacement was 127%.
In the case of `COc1ccc(C2=C/C(=C/c3ccc(Cl)cc3)C(=O)O2)cc1OC`, the displacement is reported as 105%.
For `C=CCNC(=O)Nc1ccc2nccnc2c1`, the displacement was 8.7%.
`CCCC(C)NS(=O)(=O)c1ccccc1[N+](=O)[O-]` (stereo unspecified) showed a displacement of 3%.
`COc1ccc(N(CC(=O)NC(C)c2ccccc2)S(=O)(=O)c2ccccc2)cc1` (stereo unspecified) was tested, and the displacement was 5.7%.
For `Cc1ccc(S(=O)(=O)Nc2cc(C(C(=O)OC(C)C)C(=O)C(F)(F)F)c(O)c3ccccc23)cc1` (stereo unspecified), the displacement was -5.6%.
`O=C1C(NC2CCCCC2)=C(N2CCCCC2)C(=O)c2ccccc21` showed a displacement of 7.4%.
`COc1c(Cl)ccc(Cl)c1C(=O)Nc1ccc(I)cc1` showed a displacement of -9.5%.
In the case of `C=CCc1cccc2cc(C(=O)Nc3ccc(NC(C)=O)cc3)c(=O)oc12`, the displacement is reported as -13.3%.
Compound `Cc1ccc(-c2nc3s/c(=C\c4cn(-c5ccccc5)nc4-c4ccccc4)c(=O)n3n2)cc1` has a displacement of 8.5%.
